Test results: PubChem BioAssay (Tox21)
Inconclusive results are not listed. Unmarked numbers belong to inactive results. Calls of active or inactive are those of the source. The call rests on the fitted dose curve.

Assay: qHTS assay to identify small molecule agonists of H2AX - cell viability counter screen (AID 1224847); further: nearly all actives have a fitted effect of over 30% in size; on activity change, negative = cytotoxicity: top concentration of the series differs between compounds
Conditions: CHO-K1 viability, CellTiter-Glo luminescence, 3 h; series mostly up to 154 µM; activity change, negative = cytotoxicity: at the top concentration
Excerpt: National Center for Advancing Translational Sciences [NCATS]
NIH Chemical Genomics Center [NCGC]
U.S. Environmental Protection Agency [EPA]
National Institutes of Environmental Health Sciences [NIEHS]
National Toxicology Program [NTP]
U.S. Food and Drug Administration [FDA]
HTRF phospho-H2AX (Ser139) assay (Cisbio Bioassays, US) enables the quantitative detection of the histone variant H2AX when phosphorylated on serine 139. When double-stranded DNA breaks, either by ionizing radiation or endogenous physiological processes, H2AX becomes phosphorylated at Ser139. This phospho-Ser139 serves as a sensitive biomarker for the detection of such breaks, localizing the site of DNA repair. So, HTRF phospho-H2AX Ser139 is a pertinent assay to study genome stability, the cell cycle, DNA repair, and it serves as a biomarker for cancer, and to understand aging. Wild type CHO-K1 cells were used to identify the inducers of Phospho-H2AX Ser 139 from the Tox21 compound collections. Also cytotoxicity of the Tox21 10K compound library against the CHO-K1 cell line was tested by measuring the cell viability using CellTiter-Glo assay (Promega, Madison, WI).
Tox21 Assay Protocol Summary:
The CHO-K1 cells suspended in culture medium containing 10% FBS were dispensed at 1000 cells/ 3 ul/well in 1536-well white wall/solid bottom plates (Greiner Bio-One North America, NC) using a Multidrop Combi (Thermo Fisher Scientific Inc., Waltham, MA). After the assay plates were incubated at 37C overnight, 23 nl of compounds at 15 concentrations (from 5-48 columns) or positive control (from 1 to 4 columns) were transferred to the assay plates using a Pintool station (Wako, San Diego, CA) into each well resulting in a final DMSO concentration of 0.76%. After 3hr incubation at 37C, 3 uL/well CellTiter-Glo luminescent cell viability reagent (Promega Corporation, Madison, WI) was added using a Flying Reagent Dispenser (FRD) (Aurora Discovery, CA). After incubation at room temperature for 30 min, the luminescence intensity was read using a ViewLux plate reader (PerkinElmer, Waltham, MA).
On the % scale 0 is the no-effect control and ±100 the full control effect; potency means the concentration at half of the fitted maximal effect.

Row | SMILES | activity change, negative = cytotoxicity | Potency
1 | CC(=O)N(CC(O)CN(C(C)=O)c1c(I)c(C(=O)NCC(O)CO)c(I)c(C(=O)NCC(O)CO)c1I)c1c(I)c(C(=O)NCC(O)CO)c(I)c(C(=O)NCC(O)CO)c1I (stereo not given) | -0.132% [at 70.9 µM] | 
2 | Oc1ccccc1C=NCc1ccccc1 | 0.842% [at 70.9 µM] | 
3 | CCCC(CCC)(C(=O)OCC)C(=O)OCC | 1.79% [at 70.9 µM] | 
4 | O=C(O)c1ccccc1Nc1cc(Cl)ccc1C(=O)O | 9.56% [at 31.6 µM] | 
5 | COc1ccc(Nc2ccc(OC)cc2)cc1 | -6.18% | 
6 | CCN[C@H]1CN(CCCOC)S(=O)(=O)c2sc(S(N)(=O)=O)cc21 | -0.203% [at 70.9 µM] | 
7 | Cc1ccccc1C(=O)Nc1ccc(C(=O)N2CCCC(O)c3cc(Cl)ccc32)c(C)c1 (stereo not given) | -0.31% [at 70.9 µM] | 
8 | NC(=O)NS(=O)(=O)c1ccc(Cl)cc1 | 1.34% [at 70.9 µM] | 
9 | O=S(=O)(O)C(F)(F)F | 0.639% | 
10 | O=C1CCC(C2CCCCC2)CC1 | 4.69% | 
11 | CCCCCCCCOC(=O)CCCCCCCCC(=O)OCCCCCCCC | 5.34% | 
12 | CC(C)=CCCC(C)CCOC=O (stereo not given) | 1.24% | 
13 | CC(C)(C)C1CCCCC1=O (stereo not given) | 1.68% | 
14 | NS(=O)(=O)c1cc(-c2nn[nH]n2)c(NCc2cccs2)cc1Cl | 10.2% [at 70.9 µM] | 
15 | CCCCNc1cc(C(=O)O)cc(S(N)(=O)=O)c1Oc1ccccc1 | 0.415% [at 70.9 µM] | 
16 | O=Cc1ccc(O)c(O)c1O | 0.609% [at 70.9 µM] | 
17 | C=CCc1cc(OC)c(O)c(C(=O)NCCO)c1 | -2.21% [at 70.9 µM] | 
18 | Cc1nc(N)nc(N)c1-c1ccc(Cl)c(Cl)c1 |  | 1.24 µM (active)
19 | CN1CCN(c2c(F)cc3c(=O)c(C(=O)O)cn(CCF)c3c2F)CC1 | 0.447% [at 70.9 µM] | 
20 | CCOC(=O)[C@H](CCc1ccccc1)N[C@@H](C)C(=O)N1Cc2cc(OC)c(OC)cc2C[C@H]1C(=O)O | 3.93% [at 70.9 µM] | 

Row | SMILES | activity change, negative = cytotoxicity | Potency
21 | O=C(O)CN(CCN(CC(=O)O)CC(=O)O)CCN(CC(=O)O)CC(=O)O | 0.16% [at 31.6 µM] | 
22 | CCOc1ccc(NC(N)=O)cc1 | 2.6% | 
23 | CCOc1ccc(NS(=O)(=O)c2ccc(N)cc2)nn1 | 4.65% [at 70.9 µM] | 
24 | Cc1c(C(=O)NCCO)[n+](=O)c2ccccc2n1[O-] | 0.59% [at 70.9 µM] | 
25 | Cc1nc(-c2ccccn2)ncc1C(=O)Nn1cc(C)c2cc(F)ccc21 | -6.76% | 
26 | c1ccc(CN(CC2=NCCN2)c2ccccc2)cc1 | -0.841% [at 70.9 µM] | 
27 | Cn1cnc2c(F)c(Nc3ccc(Br)cc3Cl)c(C(=O)NOCCO)cc21 | 0.557% [at 70.9 µM] | 
28 | Cc1ccsc1C(=CCCN1CCC[C@@H](C(=O)O)C1)c1sccc1C | 0.792% [at 70.9 µM] | 
29 | CC(C)(CO)[C@@H](O)C(=O)NCCC(=O)O | 2.72% | 
30 | CC(CNC1CCCCC1)OC(=O)c1ccccc1 (stereo not given) | -0.249% [at 70.9 µM] | 
31 | OCc1c2ccccc2cc2ccccc12 | -1.68% | 
32 | COc1cc2c(cc1N)oc1ccccc12 | -12.4% | 
33 | CCCCOc1cc(C(=O)NCCN(CC)CC)c2ccccc2n1 | -2.71% [at 70.9 µM] | 
34 | CC1=C(CC(=O)O)c2cc(F)ccc2/C1=C\c1ccc(S(C)(=O)=O)cc1 | 1.59% [at 70.9 µM] | 
35 | N#CSCC(=O)O | -1.45% [at 70.9 µM] | 
36 | NCCCN1CCN(CCCN)CC1 | 1.57% | 
37 | COC(C)CCO (stereo not given) | 0.615% | 
38 | O=c1oc2c(O)c(O)cc3c(=O)oc4c(O)c(O)cc1c4c23 | 0.906% [at 31.6 µM] | 
39 | N#Cc1ccc(C(c2ccc(C#N)cc2)n2cncn2)cc1 | 1.69% [at 70.9 µM] | 
40 | CCCCc1ccc2nc(NC(=O)OC)[nH]c2c1 | -2.78% [at 70.9 µM] | 
